Test results published in PubChem BioAssay AID1159580 (chemical genetic matrix, 2015).
In all, about 5,500 compounds went through this assay and about 2,000 (36%) were called active. About 18% were inconclusive and are not listed. The list shows a part of the results. A number with no mark means an inactive call. Cut-off read from the data, not from the text of the source: active = normalized growth mostly below about 0.91 (no sharp cut-off); inconclusive = no clear call, values can overlap the other calls; inactive = mostly above about 0.92.

Assay: chemical genetic growth profiling, strain panel (AID 1159580);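 note: tested at 20 µM; growth read once vehicle control cultures reached saturation at 30 °C; 1 = growth at the plate median or of vehicle wells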
Conditions: S. cerevisiae deletion strains, growth OD
[1] = locus YGR078C, strain PAC10, stronger effect = lower value
[2] = locus YJR075W, strain HOC1, stronger effect = lower value
[3] = locus YMR263W, strain SAP30, stronger effect = lower value
[4] = locus YMR307W, strain GAS1, stronger effect = lower value
[5] = locus YNL153C, strain GIM3, stronger effect = lower value
[6] = locus YNL322C, strain KRE1, stronger effect = lower value
[7] = locus YPL055C, strain LGE1, stronger effect = lower value
[8] = locus YPL241C, strain CIN2, stronger effect = lower value

Q: For `CNCCNS(=O)(=O)c1cccc2cnccc12`, which normalized growth (locus YAL040C, strain CLN3, stronger effect = lower value) is on record?
A: 1

Q: And the normalized growth (locus YCL061C, strain MRC1 (second series), stronger effect = lower value)?
A: 1

Q: And the normalized growth (locus YDR363W, strain ESC2, stronger effect = lower value)?
A: 1.03

Q: What about the normalized growth (locus YER002W, strain NOP16, stronger effect = lower value) of the same compound?
A: 1

Q: And the normalized growth [1]?
A: 1.02

Q: And the normalized growth [2]?
A: 1.01

Q: What about the normalized growth [3] of the same compound?
A: 0.998

Q: What about the normalized growth [4] of the same compound?
A: 1

Q: What about the normalized growth [5] of the same compound?
A: 1.01

Q: What about the normalized growth (locus YNL175C, strain NOP13, stronger effect = lower value) of the same compound?
A: 1.01

Q: And the normalized growth (locus YNL197C, strain WHI3, stronger effect = lower value)?
A: 1.04

Q: What about the normalized growth (locus YNL224C, strain SQS1, stronger effect = lower value) of the same compound?
A: 1

Q: What about the normalized growth [6] of the same compound?
A: 1.02

Q: What about the normalized growth (locus YOR083W, strain WHI5 (second series), stronger effect = lower value) of the same compound?
A: 1

Q: And the normalized growth [7]?
A: 1.01

Q: What about the normalized growth [8] of the same compound?
A: 0.999

Q: For `CCOC(=O)c1csc(N/N=C2/CCCc3ccccc32)n1`, which normalized growth (locus YBR229C, strain ROT2, stronger effect = lower value) is on record?
A: 0.887 (active)

Q: What about the normalized growth (locus YDL101C, strain DUN1, stronger effect = lower value) of the same compound?
A: 0.862 (active)

Q: What about the normalized growth (locus YDL134C, strain PPH21, stronger effect = lower value) of the same compound?
A: 0.458 (active)

Q: What about the normalized growth (locus YDR150W, strain NUM1, stronger effect = lower value) of the same compound?
A: 0.897

Q: What about the normalized growth (locus YEL061C, strain CIN8, stronger effect = lower value) of the same compound?
A: 0.821 (active)

Q: What about the normalized growth [1] of the same compound?
A: 0.899 (active)

Q: What about the normalized growth (locus YGR229C, strain SMI1, stronger effect = lower value) of the same compound?
A: 0.986

Q: What about the normalized growth (locus YHR030C, strain SLT2, stronger effect = lower value) of the same compound?
A: 0.232 (active)

Q: And the normalized growth (locus YHR087W, strain rtc3, stronger effect = lower value)?
A: 0.899 (active)

Q: What about the normalized growth (locus YJR043C, strain POL32, stronger effect = lower value) of the same compound?
A: 0.965

Q: What about the normalized growth [2] of the same compound?
A: 0.867 (active)

Q: And the normalized growth (locus YLR039C, strain RIC1, stronger effect = lower value)?
A: 0.701 (active)

Q: What about the normalized growth (locus YLR058C, strain SHM2 (second series), stronger effect = lower value) of the same compound?
A: 0.976

Q: And the normalized growth (locus YLR085C, strain ARP6, stronger effect = lower value)?
A: 0.573 (active)

Q: What about the normalized growth (locus YLR262C, strain YPT6, stronger effect = lower value) of the same compound?
A: 0.868

Q: And the normalized growth (locus YML094W, strain GIM5, stronger effect = lower value)?
A: 0.749 (active)

Q: What about the normalized growth (locus YMR219W, strain ESC1, stronger effect = lower value) of the same compound?
A: 0.92 (active)

Q: What about the normalized growth [3] of the same compound?
A: 0.88 (active)

Q: What about the normalized growth [4] of the same compound?
A: 0.631 (active)

Q: What about the normalized growth (locus YNL128W, strain TEP1, stronger effect = lower value) of the same compound?
A: 0.971

Q: And the normalized growth [5]?
A: 0.915 (active)

Q: And the normalized growth (locus YNL298W, strain CLA4 (second series), stronger effect = lower value)?
A: 0.732 (active)

Q: And the normalized growth [6]?
A: 1

Q: What about the normalized growth (locus YNR030W, strain Alg12, stronger effect = lower value) of the same compound?
A: 0.779 (active)

Q: And the normalized growth (locus YOL006C, strain TOP1, stronger effect = lower value)?
A: 0.849

Q: And the normalized growth [7]?
A: 0.692 (active)

Q: And the normalized growth [8]?
A: 0.747 (active)

Q: What about the normalized growth (locus YPR135W, strain CTF4, stronger effect = lower value) of the same compound?
A: 0.629 (active)
